Read-out in test [1]: C-C motif chemokine 2 (Homo sapiens) (UniProt P13500)
The experiment in a line: BSK_KF3CT_MCP1: BioMAP Diversity Plus: KF3CT Assay for Monocyte Chemoattractant Protein 1 (MCP1/CCL2) Biomarker Activity (AID 2283073). The conditions noted are these: primary human keratinocytes with fibroblasts; actives raise or lower the signal. In a few lines:
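Human keratinocyte plus foreskin fibroblast primary co-culture exposed to chemical for 24 h. MCP-1 levels measured by ELISA. Bidirectional curve fitting relative to DMSO negative control as baseline.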

Read-out in test [2]: Matrix Metallopeptidase 9 (MMP9), MMP9 (gene 4318)
The experiment in a line: BSK_KF3CT_MMP9: BioMAP Diversity Plus: KF3CT Assay for Matrix Metallopeptidase 9 (MMP9) Biomarker Activity (AID 2283074).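 For AC50: MMP9 protein level quantified by ELISA in the co-culture.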 The conditions noted are these: primary human keratinocytes with fibroblasts; actives raise or lower the signal. In a few lines:
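MMP-9 quantified by ELISA after 24 h chemical treatment of primary human skin keratinocyte/fibroblast co-cultures; gain or loss fitted against DMSO, with parallel SRB staining (0.1% SRB, 560 nm) for overt cytotoxicity.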

Read-out in test [3]: urokinase plasminogen activator (uPA), PLAU (gene 5328)
The experiment in a line: BSK_KF3CT_uPA: BioMAP Diversity Plus: KF3CT Assay for urokinase plasminogen activator (uPA) Biomarker Activity (AID 2283075). The conditions noted are these: primary human keratinocytes with fibroblasts; actives raise or lower the signal. In a few lines: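 ELISA read-out of uPA 24 h after dosing human skin keratinocytes co-cultured with foreskin fibroblasts. Signal change fitted both ways relative to DMSO; sulforhodamine B on parallel cultures marks overt cytotoxicity.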

Read-out in test [4]: CD40, CD40 (gene 958)
Briefly: BSK_LPS_CD40: BioMAP Diversity Plus: LPS Assay for CD40 Biomarker Activity (AID 2283076). As to conditions: primary human HUVEC with PBMC; actives raise or lower the signal. In a few lines:
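Primary human umbilical vein endothelial cells co-cultured with peripheral blood mononuclear cells, LPS-stimulated, were dosed with chemical and read 24 h later. CD40 levels were measured by ELISA and fitted bidirectionally against DMSO as negative control and baseline.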

Read-out in test [5]: E-selectin (Homo sapiens) (UniProt P16581)
Briefly: BSK_LPS_Eselectin: BioMAP Diversity Plus: LPS Assay for Eselectin Biomarker Activity (AID 2283077). The conditions noted are these: primary human HUVEC with PBMC; actives raise or lower the signal. In a few lines: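 Human umbilical vein endothelial cells co-cultured with peripheral blood mononuclear cells under LPS stimulation; E-selectin measured by ELISA 24 h after chemical dosing. Activity fitted bidirectionally against DMSO as negative control and baseline.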

Read-out in test [6]: Interleukin-8 (IL8), CXCL8 (gene 3576)
The experiment in a line: BSK_LPS_IL8: BioMAP Diversity Plus: LPS Assay for Interleukin-8 (IL8) Biomarker Activity (AID 2283078). The conditions noted are these: primary human HUVEC with PBMC; actives raise or lower the signal. In a few lines: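 Human umbilical vein endothelial cells co-cultured with PBMC were stimulated with LPS; IL-8 levels were measured by ELISA 24 h after chemical dosing. Activity was fitted bidirectionally against DMSO as negative control and baseline.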

A short description of test [7]: BSK_LPS_SRB: Viability Assessment in the BioMAP Diversity Plus: LPS Assay (AID 2283079).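 Note: total protein by sulforhodamine B absorbance as a cytotoxicity measure; measured one day after compound addition; fitted in both directions against DMSO so loss or gain of signal counts.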 The conditions noted are these: primary human HUVEC with PBMC. In a few lines: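 Human umbilical vein endothelial cells co-cultured with PBMC (LPS system) were dosed for 24 h. Total protein was stained with 0.1% sulforhodamine B after 10% TCA fixation, read at 560 nm, and fitted bidirectionally against DMSO baseline.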

Read-out in test [8]: Interleukin-1 alpha (IL1a), IL1A (gene 3552)
Briefly: BSK_LPS_IL1a: BioMAP Diversity Plus: LPS Assay for Interleukin-1 alpha (IL1a) Biomarker Activity (AID 2283080). As to conditions: primary human HUVEC with PBMC; actives raise or lower the signal. In a few lines: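 Human umbilical vein endothelial cells co-cultured with peripheral blood mononuclear cells were LPS-stimulated and exposed to test chemicals for 24 h. IL-1 alpha was quantified by ELISA, with bidirectional curve fitting against DMSO as the negative control and baseline.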

Read-out in test [9]: Monocyte Chemoattractant Protein-1 (MCP1), CCL2 (gene 6347)
The experiment in a line: BSK_LPS_MCP1: BioMAP Diversity Plus: LPS Assay for Monocyte Chemoattractant Protein-1 (MCP1) Biomarker Activity (AID 2283081).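 For AC50: secreted MCP-1 protein quantified by ELISA in culture supernatant.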 The conditions noted are these: primary human HUVEC with PBMC; actives raise or lower the signal. In a few lines:
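HUVEC plus PBMC co-culture (human primary cells, LPS system) exposed to test chemical for 24 h; MCP-1 measured by ELISA. Bidirectional curve fitting against DMSO baseline; parallel SRB total-protein staining flags overt cytotoxicity.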

Test [10] can be described thus: BSK_LPS_PGE2: BioMAP Diversity Plus: LPS Assay for Prostaglandin E2 (PGE2) Biomarker Activity (AID 2283082).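 For AC50: secreted prostaglandin E2 measured by ELISA in LPS-stimulated co-culture.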 As to conditions: primary human HUVEC with PBMC; actives raise or lower the signal. In a few lines:
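ELISA read-out of PGE2 from human umbilical vein endothelial cells co-cultured with peripheral blood mononuclear cells under LPS, 24 h post-dose. Gain or loss of signal scored relative to DMSO baseline.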

Read-out in test [11]: Macrophage colony-stimulating factor (MCSF), CSF1 (gene 1435)
Briefly: BSK_LPS_MCSF: BioMAP Diversity Plus: LPS Assay for Macrophage colony-stimulating factor (MCSF) Biomarker Activity (AID 2283083). The conditions noted are these: primary human HUVEC with PBMC; actives raise or lower the signal. In a few lines: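 Human umbilical vein endothelial cells co-cultured with peripheral blood mononuclear cells were exposed to compound for 24 h. M-CSF levels were measured by ELISA, and bidirectional curve fitting used DMSO as the negative control and baseline.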

Read-out in test [12]: Tissue Factor, F3 (gene 2152)
Briefly: BSK_LPS_TissueFactor: BioMAP Diversity Plus: LPS Assay for Tissue Factor Biomarker Activity (AID 2283084). The conditions noted are these: primary human HUVEC with PBMC; actives raise or lower the signal. In a few lines: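 Human umbilical vein endothelial cells co-cultured with peripheral blood mononuclear cells were dosed and stimulated with LPS. Cell-surface CD142 was quantified by ELISA at 24 h. Activity was fitted bidirectionally against DMSO baseline.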

Read-out in test [13]: Vascular cell adhesion molecule 1 (VCAM1), VCAM1 (gene 7412)
Briefly: BSK_LPS_VCAM1: BioMAP Diversity Plus: LPS Assay for Vascular cell adhesion molecule 1 (VCAM1) Biomarker Activity (AID 2283086). The conditions noted are these: primary human HUVEC with PBMC; actives raise or lower the signal. In a few lines:
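ELISA read-out of VCAM-1 at 24 h post-dosing in an LPS-driven HUVEC/PBMC primary human co-culture; gain or loss of signal fitted bidirectionally against DMSO baseline. Cytotoxicity tracked in parallel cultures by SRB total-protein staining.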

Read-out in test [14]: CD38, CD38 (gene 952)
Briefly: BSK_SAg_CD38: BioMAP Diversity Plus: SAg Assay for CD38 Biomarker Activity (AID 2283087). The conditions noted are these: primary human HUVEC with PBMC; actives raise or lower the signal. In a few lines:
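Measures CD38 on a human endothelial/PBMC co-culture driven by SEB and TSST-1, 24 h after compound exposure, using ELISA with fluorescence detection; DMSO defines baseline for bidirectional curve fitting.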

Read-out in test [15]: CD40, CD40 (gene 958)
The experiment in a line: BSK_SAg_CD40: BioMAP Diversity Plus: SAg Assay for CD40 Biomarker Activity (AID 2283088). As to conditions: primary human HUVEC with PBMC; actives raise or lower the signal. In a few lines: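 Human umbilical vein endothelial cells co-cultured with PBMC; CD40 levels measured by ELISA with fluorescence read-out 24 h after chemical dosing. Gain or loss of signal fitted bidirectionally against DMSO baseline.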

Read-out in test [16]: CD69, CD69 (gene 969)
The experiment in a line: BSK_SAg_CD69: BioMAP Diversity Plus: SAg Assay for CD69 Biomarker Activity (AID 2283089).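 For AC50: cell surface CD69 protein quantified by ELISA with fluorescence detection.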 The conditions noted are these: primary human HUVEC with PBMC; actives raise or lower the signal. In a few lines:
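Primary human vascular co-culture (umbilical vein endothelium with peripheral blood mononuclear cells) exposed to test chemical for 24 h. CD69 levels quantified by fluorescence ELISA; DMSO served as negative control for bidirectional fitting.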

Read-out in test [17]: Monocyte Chemoattractant Protein-1 (MCP1), CCL2 (gene 6347)
The experiment in a line: BSK_SAg_MCP1: BioMAP Diversity Plus: SAg Assay for Monocyte Chemoattractant Protein-1 (MCP1) Biomarker Activity (AID 2283090). As to conditions: primary human HUVEC with PBMC; actives raise or lower the signal. In a few lines:
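Values derive from bidirectional fitting of ELISA-measured MCP1 against DMSO controls. Readings were taken 24 h after dosing human vascular endothelial cells co-cultured with peripheral blood mononuclear cells under superantigen stimulation.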

Read-out in test [18]: E-selectin (Homo sapiens) (UniProt P16581)
Briefly: BSK_SAg_Eselectin: BioMAP Diversity Plus: SAg Assay for Eselectin Biomarker Activity (AID 2283091). As to conditions: primary human HUVEC with PBMC; actives raise or lower the signal. In a few lines: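 HUVEC co-cultured with PBMC, compound dosed then read at 24 h; E-selectin measured by ELISA. Activity fitted bidirectionally against DMSO as negative control and baseline.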

Read-out in test [19]: Monokine induced gamma interferon (MIG), CXCL9 (gene 4283)
The experiment in a line: BSK_SAg_MIG: BioMAP Diversity Plus: SAg Assay for Monokine induced gamma interferon (MIG) Biomarker Activity (AID 2283092). As to conditions: primary human HUVEC with PBMC; actives raise or lower the signal. In a few lines:
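Endothelial cells and PBMC were co-cultured, exposed to test chemicals, and sampled 24 h later. MIG was measured by ELISA, and responses were fitted in both directions relative to DMSO.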

Read-out in test [20]: Tumor necrosis factor (Homo sapiens) (UniProt P01375)
Briefly: BSK_LPS_TNFa: BioMAP Diversity Plus: LPS Assay for Tumour Necrosis Factor alpha (TNFa) Biomarker Activity (AID 2283085).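 For AC50: TNFa protein level quantified by ELISA in the co-culture.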 As to conditions: primary human HUVEC with PBMC; actives raise or lower the signal. In a few lines:
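HUVEC/PBMC co-culture, LPS-stimulated; 24 h post-dose; TNFa by ELISA; gain or loss of signal fitted bidirectionally vs DMSO baseline.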

Activity calls are given as the source filed them. Rule for the calls: active = hit-call score of the fitted dose curve at least 0.9, where 1 is the maximum; inactive = score below 0.9.

In general, AC50 refers to the concentration giving half of the maximal activity seen.

E-selectin (Homo sapiens), sequence (P16581 whole entry, looked up): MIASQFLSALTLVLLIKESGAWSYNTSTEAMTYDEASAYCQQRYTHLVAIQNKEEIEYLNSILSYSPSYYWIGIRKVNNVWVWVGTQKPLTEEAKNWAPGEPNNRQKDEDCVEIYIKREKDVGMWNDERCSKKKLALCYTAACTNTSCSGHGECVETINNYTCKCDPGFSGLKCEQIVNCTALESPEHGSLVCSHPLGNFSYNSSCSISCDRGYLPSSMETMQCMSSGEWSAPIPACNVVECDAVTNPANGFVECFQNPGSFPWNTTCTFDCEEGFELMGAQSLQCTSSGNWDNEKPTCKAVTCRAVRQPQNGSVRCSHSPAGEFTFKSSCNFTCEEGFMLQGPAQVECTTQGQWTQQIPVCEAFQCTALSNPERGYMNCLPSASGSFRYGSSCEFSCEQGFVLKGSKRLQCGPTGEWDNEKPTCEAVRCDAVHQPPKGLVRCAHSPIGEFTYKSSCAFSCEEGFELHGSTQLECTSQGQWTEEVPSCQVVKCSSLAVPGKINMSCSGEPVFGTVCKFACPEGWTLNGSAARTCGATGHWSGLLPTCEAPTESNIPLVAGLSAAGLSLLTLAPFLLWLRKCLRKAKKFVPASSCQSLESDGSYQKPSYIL
Tumor necrosis factor (Homo sapiens), sequence (P01375 whole entry, looked up): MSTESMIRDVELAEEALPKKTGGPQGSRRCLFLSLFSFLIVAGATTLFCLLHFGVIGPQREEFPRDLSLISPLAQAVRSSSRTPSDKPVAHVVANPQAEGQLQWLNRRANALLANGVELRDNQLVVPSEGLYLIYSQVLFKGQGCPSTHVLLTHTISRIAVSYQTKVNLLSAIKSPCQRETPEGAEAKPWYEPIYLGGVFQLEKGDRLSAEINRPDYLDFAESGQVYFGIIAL

For `Cc1cc(CCN2CCN(c3nsc4ccccc34)CC2)cc2c1NC(=O)CC2(C)C`, the AC50 in [1] is 28.8 µM (active); in test [2], 16.5 µM (active); in test [3] it was 13.4 µM (active); in [4] it was 14.3 µM (active); in test [5] it was 30 µM (active); in [6], 19.5 µM (active). Besides, the AC50 in [7] was 32.8 µM (active); in [8], 10.3 µM (active); in test [9], 26.8 µM (active); in test [10], 5.37 µM (active); in test [11], 15.3 µM (active); in [12], 32.8 µM (active). In addition, the AC50 was 26 µM (active) in [13]; 13.4 µM (active) in test [14]; 14.2 µM (active) in test [15]; 14.4 µM (active) in test [16]; 11.3 µM (active) in test [17]; 11.8 µM (active) in test [18]. In addition, the AC50 in test [19] was 17.3 µM (active).

For `CC(=O)CC(C)(C)O`, the outcome in test [1], in [2], in test [3], in test [4], in test [5] and in test [6] was inactive. Also, the result in [8], in test [9], in [10], in [11], in [12] and in test [20] was inactive. The result in test [13], in [14], in [15], in test [16], in test [17] and in [18] was inactive. Besides, the result in test [19] was inactive.

As for `O=C(O)Cc1cc(I)c(Oc2cc(I)c(O)c(I)c2)c(I)c1`, the AC50 is 11 µM (active) in test [1]; 8.62 µM (active) in [2]; 18.8 µM (active) in [3]; 14.7 µM (active) in [4]; 20.5 µM (active) in test [6]; 21.2 µM (active) in [8]. For the same molecule, the AC50 was 23.9 µM (active) in test [9]; 15.1 µM (active) in test [10]; 17.4 µM (active) in [20]; 13.4 µM (active) in [13]; 21.3 µM (active) in [14]; 18.5 µM (active) in test [15]. Further, the AC50 was 15.3 µM (active) in test [16], 18.9 µM (active) in [17], 16.2 µM (active) in test [18] and 23.6 µM (active) in test [19]. Moreover, the outcome in test [5], in [7], in test [11] and in test [12] was inactive.

Source of the values: PubChem BioAssay (EPA / NIEHS).
